We go through 31 compounds from PubChem BioAssay (NCATS).

Records with an inconclusive call do not appear. Where a call stands in place of a potency, no number is given. A number with no mark means an inactive call. The source made the active and inactive calls. Calls follow the shape of the dose curve; as a rule, active = well fitted cell-killing curve with a large enough effect; inconclusive = small, poorly fitted or top-dose-only effect, or effect the other way; inactive = flat fitted curve, though single readings scatter.
Potency is read from the fitted curve at half-maximal effect.

The subject of this test is Es-2. Kind of test: Primary qHTS to identify gynecologic anti-cancer compounds using libraries of approved drugs and bioactive compounds (AID 1345084). Also: nearly all actives have a fitted effect of over 55% in size. The conditions noted are these: Gynecologic cancer cell panel viability, ATPlite luminescence, 48 h; series mostly up to 57.5 µM. A digest of the protocol:
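Cells, 1,000 per well, plated 16 h, then exposed 48 h at 37 C to compounds. Viability by ATPlite luminescence after 15 min at room temperature.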
For the compound `CCCC1(CCC)CCC2(CCN(CCCN(CC)CC)C2)CC1`, the Potency was 10 µM (active).
Regarding `O=C(NCCCN1CCC2(CC1)OCc1ccccc12)[C@H]1CCCN1Cc1ccccc1`, the Potency result was “inactive”.
Regarding `CC(C)c1cc(-c2ccc(F)c3ccccc23)nc(N)n1`, the Potency result was “inactive”.
As for `CC(=O)OC1CC2(C)C(CCC(C)C23Cc2c(O)cc(CO)c(C=O)c2O3)C(C)(C)C1O` (stereo unspecified), the Potency result was “inactive”.
On to `CC(C)Oc1ccc(-c2cnc3c(-c4ccnc5ccccc45)cnn3c2)cc1`, for which the Potency entry is “inactive”.
With `CC(=O)N[C@H]1[C@H](O[C@H]2CC[C@@]3(C)C(CC[C@]4(C)C3CC=C3C5CC(C)(C)CC[C@]5(C(=O)O)C(O)C[C@]34C)C2(C)C)O[C@H](CO[C@@H]2O[C@H](C)[C@H](O)[C@H](O)[C@H]2O[C@@H]2OC[C@@H](O)[C@H](O)[C@H]2O)[C@@H](O)[C@@H]1O` (stereo partly specified), the activity change, negative = cytotoxicity was 3.97% [at 11.6 µM].
In the case of `Cc1cc(C)nc(SCC(=O)Nc2ncc(Cc3cccc4ccccc34)s2)n1`, the Potency entry was “inactive”.
`COc1cccc(CN(C(=O)CC(C)(C)C)[C@H]2C[C@H](C(=O)N3CCNCC3)N(Cc3ccc4c(c3)OCO4)C2)c1`: the Potency entry is “inactive”.
With `Fc1ccc(N2CCN(CCC3OCCc4ccccc43)CC2)cc1` (stereo unspecified), the Potency result is “inactive”.
On the same count and under the same terms, to `O=C(NCc1ccccc1)c1ccc2c(=O)n(-c3cccc(C(F)(F)F)c3)c(=S)[nH]c2c1` belongs “inactive”.
With `CN[C@@H]1[C@H](O[C@H]2[C@H](O[C@@H]3[C@@H](O)[C@H](O)[C@@H](N=C(N)N)[C@H](O)[C@H]3N=C(N)N)O[C@@H](C)[C@]2(O)CO)O[C@@H](CO)[C@H](O)[C@H]1O`, the Potency entry is “inactive”.
For the compound `CC1CCC(=O)CC(SCC(O)C(=O)O)CCC(=O)O1` (stereo unspecified), the Potency result is “inactive”.
For the compound `C=C1CC[C@H]2C(=C)CC[C@H]3C(=C)C(=O)O[C@@H]3[C@@H]12`, the Potency result is “inactive”.
As to `C=C1C(=O)O[C@@H]2C=C(COC(C)=O)CC/C=C(\CO)CC[C@@H]12`, the Potency entry was “inactive”.
For `CC(=O)OC1C(=O)C2C3OCC4=C3[C@@](C)(CC[C@@H]4O)CC[C@]2(C)[C@H]1C(C)C` (stereo partly specified), the Potency result is “inactive”.
The same measure, in the same setting: to `O=c1[nH]c2cccc(N3CCN(Cc4ccc(-c5ccccc5)cc4)CC3)c2o1` belongs “inactive”; to `Cc1nc(Nc2ccc(F)cc2)nc(N2CCc3ccccc3C2C)c1C` (stereo unspecified), “inactive”.
Turning to `C[C@@H](O[C@H]1OCCN(Cc2nn(P(=O)(O)O)c(=O)[nH]2)[C@H]1c1ccc(F)cc1)c1cc(C(F)(F)F)cc(C(F)(F)F)c1`, the Potency entry is “inactive”.
`COC(=O)C[C@H]1[C@]2(C)C3=C(C)[C@H](c4ccoc4)C[C@H]3O[C@@H]2[C@H](O)C2[C@](C)(C(=O)OC)C=CC(=O)[C@@]21C` (stereo partly specified): the Potency entry is “inactive”.
For `CC(=O)c1ccc2c(c1)[C@H](NC(=O)c1ccc(F)c(Cl)c1)[C@H](O)C(C)(C)O2`, the Potency entry was “inactive”.
`CC1OC(OC2C(O)COC(O[C@@H]3[C@@H](O)[C@@H](O)[C@H](OC4C(OC(=O)[C@]56CCC(C)(C)CC5C5=CCC7[C@@]8(C)C[C@H](O)[C@H](OC9OC(CO)C(O)C(O)C9O)[C@@](C)(CO)C8[C@H](O)C[C@@]7(C)[C@]5(C)CC6)OCC(O)C4O)O[C@H]3C)C2O)C(O)C(O)C1O` (stereo partly specified): the activity change, negative = cytotoxicity is -27.5% [at 6.55 µM].
As for `Cc1c(C(=O)NCc2cccnc2)nn(-c2ccc(Cl)cc2Cl)c1-c1ccc(Cl)cc1`, the Potency entry is “inactive”.
As for `C=C1CCC[C@]2(C)CC/C(=C(/CO)C(=O)OC)C[C@@H]12`, the Potency result was “inactive”.
Take `CC/C(C)=C/C(=O)OC1C(OC2(C)CCC3C(C4C(C)CCC42)C3(C)C)OC(C)C(O)C1O` (stereo unspecified): the Potency result is “inactive”.
Still for that read-out and setting: to `CC(C)[C@@H](c1ccc(C(F)(F)F)cc1CN(Cc1cc(C(F)(F)F)cc(C(F)(F)F)c1)c1nnn(C)n1)N1CCC(C(=O)O)CC1` belongs “inactive”; to `O=C(O)c1ccc(S(=O)(=O)N(Cc2ccc(OC(F)(F)F)cc2)c2ncc(C(F)(F)F)cc2Cl)cc1`, “inactive”; to `COc1ccc(OC)c(-c2ccc(NC(=O)c3ccncc3F)cc2)c1`, “inactive”.
Regarding `C[C@H]1CC[C@@]2(OC1)O[C@H]1CC3C4CC[C@H]5C[C@@H](O)CC[C@]5(C)C4=CC(=O)[C@]3(C)[C@H]1[C@@H]2C` (stereo partly specified), the Potency entry was “inactive”.
In the case of `O=C1c2ccc(Nc3ccc(F)cc3F)cc2CCc2ccc(OCC(O)CO)cc21` (stereo unspecified), the Potency result is “inactive”.
With `CC1(C)OC[C@H](NC(=O)Nc2ccc(Br)cc2Br)[C@H](c2ccccc2)O1`, the Potency result is “inactive”.
With `COc1ccc(C(=O)Nc2c(Cl)cncc2Cl)cc1OC1CCCC1`, the Potency result is “inactive”.
